# What was measured:
# [1] = target: T1, Tyrosine-protein kinase receptor TYRO3 (Homo sapiens) (UniProt Q06418); conditions: at 1 µM
# T1 sequence (whole entry): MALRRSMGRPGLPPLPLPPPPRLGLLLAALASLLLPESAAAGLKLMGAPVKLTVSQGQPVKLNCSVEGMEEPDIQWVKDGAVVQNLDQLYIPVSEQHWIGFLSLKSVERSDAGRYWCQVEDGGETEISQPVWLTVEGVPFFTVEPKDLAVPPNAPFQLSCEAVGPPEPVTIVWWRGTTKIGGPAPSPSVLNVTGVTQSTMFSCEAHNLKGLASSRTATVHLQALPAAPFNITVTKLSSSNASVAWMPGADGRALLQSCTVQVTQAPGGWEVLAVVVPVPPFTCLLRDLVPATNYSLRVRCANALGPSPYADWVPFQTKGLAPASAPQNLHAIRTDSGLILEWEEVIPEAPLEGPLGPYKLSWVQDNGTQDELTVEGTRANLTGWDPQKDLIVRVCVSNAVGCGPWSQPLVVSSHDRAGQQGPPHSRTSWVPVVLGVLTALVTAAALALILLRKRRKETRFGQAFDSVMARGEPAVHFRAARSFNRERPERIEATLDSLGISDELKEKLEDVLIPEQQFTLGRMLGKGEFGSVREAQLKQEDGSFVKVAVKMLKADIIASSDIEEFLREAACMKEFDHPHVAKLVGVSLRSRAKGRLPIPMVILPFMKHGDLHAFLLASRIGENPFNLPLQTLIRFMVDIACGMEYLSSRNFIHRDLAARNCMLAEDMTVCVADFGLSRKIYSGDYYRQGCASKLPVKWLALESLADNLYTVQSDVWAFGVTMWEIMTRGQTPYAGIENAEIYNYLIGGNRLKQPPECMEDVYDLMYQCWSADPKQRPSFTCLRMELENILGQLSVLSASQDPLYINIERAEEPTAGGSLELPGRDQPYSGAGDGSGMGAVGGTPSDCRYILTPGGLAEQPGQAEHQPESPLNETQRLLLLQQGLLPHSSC
# [2] = target: Tyrosine-protein kinase Yes (Homo sapiens) (UniProt P07947); conditions: at 0.1 µM
# [3] = target: Tyrosine-protein kinase Yes (Homo sapiens) (UniProt P07947); conditions: at 1 µM
# [4] = target: T2, Tyrosine-protein kinase ZAP-70 (Homo sapiens) (UniProt P43403); conditions: at 0.1 µM
# T2 sequence (whole entry): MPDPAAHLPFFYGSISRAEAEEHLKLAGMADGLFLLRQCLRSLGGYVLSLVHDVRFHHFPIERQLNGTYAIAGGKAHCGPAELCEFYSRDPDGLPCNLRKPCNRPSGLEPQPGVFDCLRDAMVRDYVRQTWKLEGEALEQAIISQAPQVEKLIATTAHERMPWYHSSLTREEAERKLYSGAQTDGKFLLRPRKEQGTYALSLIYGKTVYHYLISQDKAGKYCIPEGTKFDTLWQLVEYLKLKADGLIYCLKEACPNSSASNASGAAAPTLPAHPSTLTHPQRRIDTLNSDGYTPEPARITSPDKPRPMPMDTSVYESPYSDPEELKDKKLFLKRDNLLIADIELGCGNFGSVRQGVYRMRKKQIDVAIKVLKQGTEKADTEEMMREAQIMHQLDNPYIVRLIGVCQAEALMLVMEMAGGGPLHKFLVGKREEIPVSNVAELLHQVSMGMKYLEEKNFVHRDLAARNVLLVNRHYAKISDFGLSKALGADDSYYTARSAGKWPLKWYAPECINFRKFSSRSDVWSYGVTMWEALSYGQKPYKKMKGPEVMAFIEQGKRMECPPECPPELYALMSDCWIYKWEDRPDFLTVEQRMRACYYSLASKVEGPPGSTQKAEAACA
# [5] = target: T2, Tyrosine-protein kinase ZAP-70 (Homo sapiens); conditions: at 1 µM
# [6] = target: Serine/threonine-protein kinase B-raf (Homo sapiens) (UniProt P15056); conditions: at 0.1 µM
# [7] = target: Serine/threonine-protein kinase B-raf (Homo sapiens) (UniProt P15056); conditions: at 1 µM
# [8] = tested on: Serine/threonine-protein kinase B-raf (Homo sapiens), P15056 [V600E]; conditions: at 0.1 µM
# [9] = tested on: Serine/threonine-protein kinase B-raf (Homo sapiens), P15056 [V600E]; conditions: at 1 µM
# [10] = target: RAF proto-oncogene serine/threonine-protein kinase (Homo sapiens) (UniProt P04049); conditions: at 0.1 µM
# [11] = target: RAF proto-oncogene serine/threonine-protein kinase (Homo sapiens) (UniProt P04049); conditions: at 1 µM
# [12] = target: T3, Interleukin-1 receptor-associated kinase 4 (Homo sapiens) (UniProt Q9NWZ3); conditions: at 0.1 µM
# T3 sequence (whole entry): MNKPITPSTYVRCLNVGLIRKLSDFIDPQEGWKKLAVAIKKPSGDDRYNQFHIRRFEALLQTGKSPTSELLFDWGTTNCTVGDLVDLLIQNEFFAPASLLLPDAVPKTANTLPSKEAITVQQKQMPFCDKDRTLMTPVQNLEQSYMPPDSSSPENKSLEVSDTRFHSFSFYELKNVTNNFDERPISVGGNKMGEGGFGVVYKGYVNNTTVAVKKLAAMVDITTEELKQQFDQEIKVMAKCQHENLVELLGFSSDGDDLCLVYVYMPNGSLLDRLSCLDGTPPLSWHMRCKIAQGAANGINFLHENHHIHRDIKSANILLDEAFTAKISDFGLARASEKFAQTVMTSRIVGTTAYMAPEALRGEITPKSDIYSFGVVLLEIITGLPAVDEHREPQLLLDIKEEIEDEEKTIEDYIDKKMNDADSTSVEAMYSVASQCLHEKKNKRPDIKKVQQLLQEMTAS
# [13] = target: T3, Interleukin-1 receptor-associated kinase 4 (Homo sapiens); conditions: at 1 µM
# [14] = target: Leucine-rich repeat serine/threonine-protein kinase 2 (Homo sapiens) (UniProt Q5S007); conditions: at 0.1 µM
# [15] = target: Leucine-rich repeat serine/threonine-protein kinase 2 (Homo sapiens) (UniProt Q5S007); conditions: at 1 µM
# [16] = tested on: Leucine-rich repeat serine/threonine-protein kinase 2 (Homo sapiens), Q5S007 [G2019S]; conditions: at 0.1 µM
# [17] = tested on: Leucine-rich repeat serine/threonine-protein kinase 2 (Homo sapiens), Q5S007 [G2019S]; conditions: at 1 µM
# Chain of Tyrosine-protein kinase Yes (Homo sapiens) (P07947 2-543 limits assumed): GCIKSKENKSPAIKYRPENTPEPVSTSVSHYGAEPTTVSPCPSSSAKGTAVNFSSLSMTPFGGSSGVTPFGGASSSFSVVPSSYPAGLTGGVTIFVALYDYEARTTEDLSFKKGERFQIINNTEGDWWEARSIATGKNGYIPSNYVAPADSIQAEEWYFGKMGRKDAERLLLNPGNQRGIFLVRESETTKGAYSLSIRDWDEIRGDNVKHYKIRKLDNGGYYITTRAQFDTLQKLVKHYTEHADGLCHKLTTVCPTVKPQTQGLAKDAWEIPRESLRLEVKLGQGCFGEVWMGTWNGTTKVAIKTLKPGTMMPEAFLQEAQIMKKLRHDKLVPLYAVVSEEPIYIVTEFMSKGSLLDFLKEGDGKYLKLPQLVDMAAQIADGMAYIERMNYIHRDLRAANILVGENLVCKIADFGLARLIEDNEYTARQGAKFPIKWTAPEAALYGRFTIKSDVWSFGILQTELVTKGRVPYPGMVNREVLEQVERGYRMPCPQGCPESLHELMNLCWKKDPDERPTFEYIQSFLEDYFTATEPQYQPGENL
# Chain of Leucine-rich repeat serine/threonine-protein kinase 2 (Homo sapiens), Q5S007 [G2019S] (Q5S007 whole entry G2019S): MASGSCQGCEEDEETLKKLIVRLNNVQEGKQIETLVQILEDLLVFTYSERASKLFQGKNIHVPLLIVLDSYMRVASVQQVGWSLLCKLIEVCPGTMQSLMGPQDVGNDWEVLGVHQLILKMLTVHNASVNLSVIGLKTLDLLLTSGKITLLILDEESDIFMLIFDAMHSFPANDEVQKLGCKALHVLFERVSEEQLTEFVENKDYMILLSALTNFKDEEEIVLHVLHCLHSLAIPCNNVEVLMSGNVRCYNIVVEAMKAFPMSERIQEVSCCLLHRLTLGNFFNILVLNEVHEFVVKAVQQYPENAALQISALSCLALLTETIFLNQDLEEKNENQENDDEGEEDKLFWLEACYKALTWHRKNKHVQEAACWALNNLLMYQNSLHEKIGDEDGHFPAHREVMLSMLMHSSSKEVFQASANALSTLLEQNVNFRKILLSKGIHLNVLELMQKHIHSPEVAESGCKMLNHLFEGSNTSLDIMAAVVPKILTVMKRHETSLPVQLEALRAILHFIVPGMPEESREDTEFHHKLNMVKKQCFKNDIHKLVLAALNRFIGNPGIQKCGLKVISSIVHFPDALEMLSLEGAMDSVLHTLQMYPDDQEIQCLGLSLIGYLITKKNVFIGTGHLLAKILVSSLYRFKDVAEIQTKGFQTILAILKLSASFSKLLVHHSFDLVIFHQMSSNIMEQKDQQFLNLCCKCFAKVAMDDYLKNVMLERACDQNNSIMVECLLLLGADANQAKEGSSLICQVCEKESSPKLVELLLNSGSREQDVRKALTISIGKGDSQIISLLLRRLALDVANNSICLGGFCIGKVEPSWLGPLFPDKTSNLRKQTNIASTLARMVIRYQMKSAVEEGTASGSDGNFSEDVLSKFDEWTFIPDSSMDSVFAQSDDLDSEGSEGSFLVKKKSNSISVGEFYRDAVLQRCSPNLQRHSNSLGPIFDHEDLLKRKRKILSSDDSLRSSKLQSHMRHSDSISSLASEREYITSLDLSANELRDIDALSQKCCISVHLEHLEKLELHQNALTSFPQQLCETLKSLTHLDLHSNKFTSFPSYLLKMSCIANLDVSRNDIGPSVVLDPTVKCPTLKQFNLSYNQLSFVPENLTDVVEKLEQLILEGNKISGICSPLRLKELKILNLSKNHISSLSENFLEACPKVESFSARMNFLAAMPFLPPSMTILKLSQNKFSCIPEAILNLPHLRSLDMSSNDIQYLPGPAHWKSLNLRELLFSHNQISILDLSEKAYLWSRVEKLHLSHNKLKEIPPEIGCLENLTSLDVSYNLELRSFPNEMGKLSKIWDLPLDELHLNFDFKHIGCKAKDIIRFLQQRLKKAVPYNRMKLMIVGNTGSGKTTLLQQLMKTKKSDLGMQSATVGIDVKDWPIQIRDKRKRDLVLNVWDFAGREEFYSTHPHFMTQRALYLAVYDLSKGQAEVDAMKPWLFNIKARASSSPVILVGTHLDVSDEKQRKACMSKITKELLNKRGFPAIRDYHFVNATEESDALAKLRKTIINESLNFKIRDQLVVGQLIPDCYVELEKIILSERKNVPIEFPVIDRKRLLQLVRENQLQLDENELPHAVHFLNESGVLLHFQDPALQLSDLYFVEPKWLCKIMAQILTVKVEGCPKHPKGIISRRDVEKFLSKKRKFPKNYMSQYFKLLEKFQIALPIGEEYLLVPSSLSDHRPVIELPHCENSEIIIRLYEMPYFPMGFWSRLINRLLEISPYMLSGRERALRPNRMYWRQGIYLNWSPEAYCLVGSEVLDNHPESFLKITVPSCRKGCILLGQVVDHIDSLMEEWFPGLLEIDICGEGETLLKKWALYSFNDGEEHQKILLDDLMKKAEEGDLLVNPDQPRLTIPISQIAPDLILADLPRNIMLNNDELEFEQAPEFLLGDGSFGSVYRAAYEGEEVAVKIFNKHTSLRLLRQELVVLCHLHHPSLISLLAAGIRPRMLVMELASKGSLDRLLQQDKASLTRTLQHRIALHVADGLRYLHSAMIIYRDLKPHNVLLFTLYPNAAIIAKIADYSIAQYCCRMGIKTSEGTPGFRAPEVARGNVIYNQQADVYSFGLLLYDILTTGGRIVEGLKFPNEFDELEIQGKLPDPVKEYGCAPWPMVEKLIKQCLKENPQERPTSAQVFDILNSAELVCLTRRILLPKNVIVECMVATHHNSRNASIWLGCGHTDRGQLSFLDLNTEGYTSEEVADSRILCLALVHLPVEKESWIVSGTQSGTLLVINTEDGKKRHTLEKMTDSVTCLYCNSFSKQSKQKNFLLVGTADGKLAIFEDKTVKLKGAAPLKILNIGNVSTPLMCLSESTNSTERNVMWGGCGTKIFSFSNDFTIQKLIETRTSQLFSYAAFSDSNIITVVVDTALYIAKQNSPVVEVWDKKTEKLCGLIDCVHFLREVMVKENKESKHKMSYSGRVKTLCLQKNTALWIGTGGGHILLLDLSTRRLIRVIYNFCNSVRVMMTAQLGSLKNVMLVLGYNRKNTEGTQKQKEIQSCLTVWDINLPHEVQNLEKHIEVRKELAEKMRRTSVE
# Chain of Serine/threonine-protein kinase B-raf (Homo sapiens) (P15056 whole entry): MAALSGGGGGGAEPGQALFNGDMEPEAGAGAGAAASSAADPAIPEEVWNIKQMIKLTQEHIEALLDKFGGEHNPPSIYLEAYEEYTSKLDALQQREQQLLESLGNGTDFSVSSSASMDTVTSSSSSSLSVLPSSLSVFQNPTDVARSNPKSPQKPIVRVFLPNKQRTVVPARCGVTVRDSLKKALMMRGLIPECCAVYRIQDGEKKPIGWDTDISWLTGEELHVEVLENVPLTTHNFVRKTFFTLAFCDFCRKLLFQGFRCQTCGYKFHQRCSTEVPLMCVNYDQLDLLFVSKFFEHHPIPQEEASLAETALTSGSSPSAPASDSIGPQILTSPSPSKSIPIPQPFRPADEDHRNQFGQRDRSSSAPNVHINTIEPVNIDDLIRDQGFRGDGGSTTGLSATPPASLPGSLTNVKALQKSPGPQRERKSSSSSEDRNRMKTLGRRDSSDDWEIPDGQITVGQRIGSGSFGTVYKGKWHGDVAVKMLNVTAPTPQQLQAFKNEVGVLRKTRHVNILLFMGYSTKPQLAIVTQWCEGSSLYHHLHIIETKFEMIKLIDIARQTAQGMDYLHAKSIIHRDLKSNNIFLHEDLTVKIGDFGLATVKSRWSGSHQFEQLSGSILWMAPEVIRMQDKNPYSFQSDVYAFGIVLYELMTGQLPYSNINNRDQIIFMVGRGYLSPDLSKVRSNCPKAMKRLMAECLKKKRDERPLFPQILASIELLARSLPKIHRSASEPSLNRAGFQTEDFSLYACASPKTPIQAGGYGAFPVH
# Chain of Leucine-rich repeat serine/threonine-protein kinase 2 (Homo sapiens) (Q5S007 whole entry): as the sequence (Q5S007 whole entry G2019S) above, with S2019G counted along it
# Chain of Serine/threonine-protein kinase B-raf (Homo sapiens), P15056 [V600E] (P15056 whole entry V600E): as the sequence (P15056 whole entry) above, with V600E counted along it
# Chain of RAF proto-oncogene serine/threonine-protein kinase (Homo sapiens) (P04049 whole entry): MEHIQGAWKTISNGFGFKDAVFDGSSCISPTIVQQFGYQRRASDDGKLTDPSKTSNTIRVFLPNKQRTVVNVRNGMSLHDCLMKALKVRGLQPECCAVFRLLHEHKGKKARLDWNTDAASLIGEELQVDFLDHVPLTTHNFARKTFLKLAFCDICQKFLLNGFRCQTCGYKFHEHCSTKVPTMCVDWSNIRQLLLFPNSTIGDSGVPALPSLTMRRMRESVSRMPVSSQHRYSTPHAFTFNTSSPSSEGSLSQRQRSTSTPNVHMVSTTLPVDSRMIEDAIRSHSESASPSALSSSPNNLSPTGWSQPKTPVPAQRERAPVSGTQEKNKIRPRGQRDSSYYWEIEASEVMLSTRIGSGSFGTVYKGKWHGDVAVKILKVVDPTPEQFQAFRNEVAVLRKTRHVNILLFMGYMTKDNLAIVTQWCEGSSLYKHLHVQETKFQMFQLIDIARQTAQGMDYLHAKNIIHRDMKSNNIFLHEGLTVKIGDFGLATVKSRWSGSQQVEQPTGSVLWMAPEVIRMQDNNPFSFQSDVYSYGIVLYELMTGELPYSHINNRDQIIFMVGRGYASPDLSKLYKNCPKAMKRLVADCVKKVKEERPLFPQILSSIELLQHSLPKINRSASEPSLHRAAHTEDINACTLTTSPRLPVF
Compound,inhibition [1] [%],inhibition [2] [%],inhibition [3] [%],inhibition [4] [%],inhibition [5] [%],inhibition [6] [%],inhibition [7] [%],inhibition [8] [%],inhibition [9] [%],inhibition [10] [%],inhibition [11] [%],inhibition [12] [%],inhibition [13] [%],inhibition [14] [%],inhibition [15] [%],inhibition [16] [%],inhibition [17] [%]
C/C(Nc1ccc(S(N)(=O)=O)cc1)=C1/C(=O)Nc2ccccc21,16.8,-1.58,14.1,-2.58,0.18,-1.47,0.23,-2.48,-0.68,-5.23,-3.52,2.06,0.3,3.27,18.4,11.4,47.1
COc1ccc(C2=C(N3CCc4ccccc43)C(=O)NC2=O)cc1,3.41,4.87,5.12,3.72,-0.45,5.73,7.39,6.3,4.71,-3.24,-3.87,5.89,2.48,3.04,10.9,4.7,13.9
O=C(Nc1n[nH]c2cc(-c3cc(F)ccc3F)ccc12)C1CC1,11.7,2.25,8.92,0.04,-0.4,5.1,7.61,5.62,6.3,-1.79,-0.98,2.21,1.18,2.33,3.26,1.81,6.24
CNC(=O)c1cncc(/C=C/c2c(C)cccc2C)c1,2.18,6.81,33,-2.13,-4.22,0.8,5.69,-0.11,2.82,-5.49,-0.25,-1.78,0.42,-5.56,-1.97,-3.85,-1.34
Cc1ccc(NC(=O)c2ccoc2)cc1-c1ccc(C(=O)NCC2CC2)cc1,3.21,3.34,1.5,-0.49,1.63,3.14,2.28,2.97,1.81,0.61,-0.41,1.67,2,1.24,4.06,2.32,2.75
CCC(=O)Nc1ccc(C)c(-c2ccc(C(=O)NCC3CC3)cc2)c1,2.68,3.12,4.01,-4.93,1.46,4.61,4.76,3.97,4.63,2.89,-0.29,1.62,2.19,-0.86,1.68,0.68,2.28
CCc1ccc(Oc2nccc(-c3c(-c4ccc(F)cc4)ncn3C3CCNCC3)n2)cc1,1.06,4.27,7.31,-0.22,-4.21,4.48,10.2,4.23,8.72,1.49,-0.51,2.21,2.52,0.68,6,3.1,6.63
Nc1nccc(-c2c(-c3ccc(F)cc3)ncn2C2CCC(O)CC2)n1 (stereo not given),2.9,5.1,40,-8.32,1.54,-2.22,-1.06,-3.35,-2.66,-4.81,-9.19,-0.79,-1,-0.71,0.86,1.56,4.03
O=C(Nc1n[nH]c2nc(-c3ccco3)ccc12)C1CC1,8.73,0.35,0.02,0.28,0.47,1.98,3.43,1.17,4.38,4.75,0.48,-2.9,0.56,3.59,7.47,2.37,8.01
COc1cc(Nc2ncc3c(C)nc(-c4cccc(C(F)(F)F)c4)n3n2)cc(OC)c1OC,10.6,11.6,42.7,1.78,2.75,5.44,14.8,5.48,13.2,3.02,-2.3,-2.83,1.37,8.04,17.4,11.1,39.6
NC(=O)Cc1ccccc1Oc1nccc(-c2c(-c3ccc(F)cc3)ncn2C2CCNCC2)n1,-0.3,1.2,2.44,2.88,-4.81,3.8,6.06,3.3,4.77,-0.15,-7.05,3.72,1.16,6.61,2.56,6.11,8.33
COc1ccc2cc(-c3c(-c4ccncc4)nc(-c4ccc(S(C)(=O)=O)cc4C)n3C)ccc2c1,5.53,3.64,20.9,-0.34,0.82,6.36,6.36,6.6,5.85,5.5,2.24,3.69,2.09,1.75,6.91,2.55,10.2
Fc1ccc(-c2ncn(CCCN3CCOCC3)c2-c2ccncc2)cc1,-1.64,-0.25,-0.03,3.48,3.14,0.29,1.33,0.73,0.78,-0.34,-5.69,3.04,-0.71,0.7,3.28,1.27,4.28
COc1cccc(/C=N/Nc2ncnc3c2cnn3-c2cccc(OC)c2)c1,4.49,2.39,8.43,1.23,2.81,4.82,6.54,4.25,4.68,1.07,-1.82,1.63,2.48,-1.62,0.55,0.17,5.07
C#Cc1cccc(Nc2ncnc3ccc(OCCCCNCCS(C)(=O)=O)cc23)c1,8.46,4.13,12.3,-1.39,-2.29,8.08,6.4,8.35,5.48,-5.79,-0.78,4.25,2.41,-4.32,1.7,-0.62,5.54

# From ChEMBL document CHEMBL1961873, “Compounds: GSK PKIS; Assays: Nanosyn kinase panel” (2012)
